# Test results reported in PubChem BioAssay (NCATS).
# Inconclusive results are not listed. The source made the active and inactive calls. Unless noted, calls come from the whole dose curve; as a rule, active = well fitted curve in the direction sought with a large enough effect; inconclusive = small, poorly fitted or top-dose-only effect, or another doubt; inactive = no such curve, though single readings can be large; an effect the other way counts as inactive or inconclusive.
# Experiments:
# [1] = target: Alpha-galactosidase A (Homo sapiens) (UniProt P06280); experiment: Counterscreen for Glucocerebrosidase Inhibitors: qHTS Assay for Human alpha-Galactosidase at pH 4.5 (AID 992); note: 0% is about no effect
# Summary of the method: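 Enzyme at 2 nM final was combined with compound (0.7 nM to 77 uM) and 80 uM 4-methylumbelliferyl alpha-D-galactopyranoside in 50 mM citric acid, 0.005% Tween-20, pH 4.5. After 20 min at room temperature, fluorescence was read (Ex 365/Em 440 nm); AC50 came from Hill fits.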
# [2] = target: alpha-glucosidase (Oryza sativa, rice) (UniProt Q653V4); experiment: Counterscreen for Glucocerebrosidase Inhibitors: qHTS Assay for Rice alpha-Glucosidase at pH 5.0 (AID 997);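 note: 0% = full activity with enzyme and -100% = basal without enzyme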
# Summary of the method: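 Rice alpha-glucosidase (4 nM final) with 400 uM 4-methylumbelliferyl-alpha-D-glucopyranoside in citrate buffer pH 5.0, 20 min at room temperature, stopped at pH 10; fluorescence 365/440 nm, compounds 0.7 nM–77 uM, AC50 from Hill fits.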
# [3] = target: ATP-dependent 6-phosphofructokinase (Trypanosoma brucei brucei) (UniProt O15648); experiment: qHTS Assay to Find Inhibitors of T. brucei phosphofructokinase: hit validation (AID 492961);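 note: luminescence reports ADP formed as PFK phosphorylates fructose-6-phosphate with ATP; % is set by controls: 0 for no effect and ±100 for the full control effect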
# Summary of the method: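 ADP-Glo luminescence read-out of ADP formed by 1.25 nM PFK from 0.1 mM ATP and 0.5 mM F6P (TEA pH 8.0, 45 min, RT). Compounds titrated; activity normalized to no-enzyme and full-enzyme controls.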
# [4] = target: Ubiquitin carboxyl-terminal hydrolase 1 (Homo sapiens) (UniProt O94782); experiment: Inhibitors of USP1/UAF1: Pilot qHTS (AID 504865);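 note: rhodamine fluorescence freed from ubiquitin-rhodamine substrate followed over time; top concentration of the series differs between compounds; % is set by controls: 0 for no effect and ±100 for the full control effect; nearly all actives have a fitted effect of over 35% in size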
# Summary of the method: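 Enzyme-free wells gave the negative control, while test wells held 1nM USP1/UAF1 preincubated with compound for 15 min at room temperature. Ub-Rho at 150nM final started the reaction, and fluorescence at 480/540 nm was recorded kinetically.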
# [5] = Cell Viability - LYMP1-002 - Assay at 24 hr (AID 993); note: % is set by controls: 0 for no effect and ±100 for the full control effect
# Summary of the method: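 Cells plated 2500/well, 5 hr 37 C; compounds added, 24 hr 37 C; CellTiter-Glo added, 30 min RT; luminescence read. Tetraoctylammonium bromide positive control. Hill-equation AC50.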
# [6] = Cell Viability - LYMP1-002 - Assay at 40 hr (AID 994);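 note: 0% = DMSO only and full inhibition = 92 µM tetraoctylammonium bromide; nearly all actives have a fitted effect of over 60% in size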
# Summary of the method: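 Luminescent ATP signal served as the viability readout, with decreases taken as toxicity. Cells were treated with compounds across a concentration range for 40 hours at 37 C, and AC50 values came from standard Hill modeling.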
# [7] = qHTS Assay for Identification of Small Molecule Inducers of Hypoxia Response (AID 2120; active = well fitted curve in the direction sought with a large enough effect in the signal ratio, with a control signal flat, not every such curve was filed as active; the % refers to the signal ratio; note: 0% is about no effect)
# Summary of the method: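 ME-180 HRE-bla cells plated in Opti-MEM/0.5% dialyzed FBS, rested 4-5 h, then dosed with compound titrations by pin tool. After 17 h at 37 degrees C, CCF4 dye loaded 2.5 h at RT; 460/530 nm ratio gave %Activity and AC50.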
# [8] = target: Estrogen receptor (Homo sapiens) (UniProt P03372); experiment: qHTS assay for small molecule antagonists of estrogen receptor alpha signaling (AID 588513; active = well fitted curve in the direction sought with a large enough effect in the signal ratio, with a control signal flat, not every such curve was filed as active; the % refers to the signal ratio; note: % is set by controls: 0 for no effect and ±100 for the full control effect)
# Summary of the method: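 Antagonist-mode qHTS in ER-alpha-UAS-bla HEK 293 cells: compound titration, 0.5nM estradiol for 18 h, CCF4 fluorescence, Hill-derived IC50.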
# [9] = target: Estrogen receptor (Homo sapiens) (UniProt P03372); experiment: qHTS assay for small molecule agonists of estrogen receptor alpha signaling (AID 588514; calls by dose curve;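 note: 0% = vehicle only and 100% = reference agonist; nearly all actives have a fitted effect of over 70% in size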)
# Summary of the method: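 Cells were plated at 5000/well, incubated 4 hrs at 37 C, dosed with compound titration series, incubated 18 hrs at 37 C, loaded with CCF4 dye for 2 hrs at RT, then fluorescence was read.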
# [10] = target: Androgen receptor (Homo sapiens) (UniProt P10275); experiment: qHTS assay for small molecule agonists of androgen receptor signaling (AID 588515; active = well fitted curve in the direction sought with a large enough effect in the signal ratio, with a control signal flat; the % refers to the signal ratio; note: % is set by controls: 0 for no effect and ±100 for the full control effect); conditions: AR-UAS-bla HEK293, beta-lactamase ratio, agonist 16 h; stronger effect = higher value
# Summary of the method: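 EC50 and efficacy came from Hill fits of titrations (up to 92 uM) normalized to 30 nM R1881 as 100% and DMSO as 0%. Compound exposure was 16 h at 37 C on AR-UAS-bla HEK293 cells, with a 405/460/530 nm CCF4 fluorescence read.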
# [11] = target: Androgen receptor (Homo sapiens) (UniProt P10275); experiment: qHTS assay for small molecule antagonists of androgen receptor signaling (AID 588516; active = well fitted curve in the direction sought with a large enough effect in the signal ratio, with a control signal flat, not every such curve was filed as active; the % refers to the signal ratio; note: % is set by controls: 0 for no effect and ±100 for the full control effect)
# Summary of the method: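 Compounds tested in titration against 10 nM R1881 in AR-responsive bla reporter HEK 293 cells; CCF4 fluorescence (460/530 nm) after 16 h exposure gave IC50 and efficacy.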
# [12] = target: Glucocorticoid receptor (Homo sapiens) (UniProt P04150); experiment: qHTS assay for small molecule agonists of glucocorticoid receptor signaling (AID 588532; active = well fitted curve in the direction sought with a large enough effect in the signal ratio, with a control signal flat; the % refers to the signal ratio;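 note: 100% = dexamethasone at 0.1 µM and 0% = DMSO only wells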); conditions: HeLa MMTV-bla, beta-lactamase ratio, agonist, 18 h; stronger effect = higher value; percent of dexamethasone control, DMSO zero
# Summary of the method: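 Agonist-mode qHTS: GRE-driven beta-lactamase in HeLa cells exposed 18 h to titrated compounds (up to 92 uM), then CCF4 ratio read after 2 h at RT; Hill-fitted EC50, efficacy relative to 0.1 uM dexamethasone.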
# [13] = target: Glucocorticoid receptor (Homo sapiens) (UniProt P04150); experiment: qHTS assay for small molecule antagonists of glucocorticoid receptor signaling (AID 588533; active = well fitted inhibition curve with a large enough effect in the signal ratio, with a control signal flat, not every such curve was filed as active; the % refers to the signal ratio)
# Summary of the method: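 Antagonist-mode qHTS: compound titrations added to GRE-bla HeLa cells, then dexamethasone 2 nM final; 18 h, 37 C. CCF4 FRET fluorescence normalized to dexamethasone and DMSO; IC50 from Hill fit.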
# [14] = target: Peroxisome proliferator-activated receptor gamma (Homo sapiens) (UniProt P37231); experiment: qHTS assay for small molecule agonists of peroxisome proliferator-activated receptor gamma signaling (AID 588536; active = well fitted curve in the direction sought with a large enough effect in the signal ratio, with a control signal flat, not every such curve was filed as active; the % refers to the signal ratio;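 note: 0% = DMSO basal wells and 100% = rosiglitazone at 2 µM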)
# Summary of the method: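 PPAR-gamma-UAS-bla HEK293 cells in medium with 1% charcoal/dextran-treated FBS were exposed to compounds for 16 h at 37 C. Beta-lactamase activity was read with CCF4 substrate (405 nm excitation, 460/530 nm emission).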
# [15] = target: Vitamin D3 receptor (Homo sapiens) (UniProt P11473); experiment: qHTS assay for small molecule antagonists of vitamin D receptor signaling (AID 588541; calls by dose curve)
# Summary of the method: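 Antagonist-mode beta-lactamase reporter assay: HEK293T VDR-UAS-bla cells were exposed to titrated compound alongside 1-alpha,25-dihydroxyvitamin D3 at 3 nM final for 16 h. Values were normalized to the 50 nM agonist control and DMSO basal, with IC50 and efficacy from Hill equation fits.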
# [16] = qHTS assay for small molecule antagonists of peroxisome proliferator-activated receptor delta signaling (AID 588535; active = well fitted inhibition curve with a large enough effect in the signal ratio, with a control signal flat, not every such curve was filed as active; the % refers to the signal ratio;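 for max response: cells co-treated with a PPAR-delta agonist as stimulator during compound exposure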); conditions: HEK293T PPARd-UAS-bla, beta-lactamase FRET ratio, 18 h; 460 nm channel
# Summary of the method: (§1)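 HEK293T PPAR-delta-UAS-bla cells, 4000/well, 2% charcoal/dextran FBS; 5 h 37 C; cpd titration; 18 h 37 C; CCF4 2 h RT; FI 460/530 nm; Hill fit → IC50, efficacy.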
# [17] = target: Peroxisome proliferator-activated receptor delta (Homo sapiens) (UniProt Q03181); experiment: as above
# Summary of the method: as §1
# [18] = qHTS Assay for Lipid Storage Modulators (AID 1519; calls by dose curve); conditions: Drosophila S3 cells, BODIPY lipid droplet/cell ratio, laser cytometry, cells loaded with oleic acid
# Summary of the method: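 Cells seeded at 5,000 per well were treated with compounds over a concentration series and loaded with oleic acid (400 uM, as added). Lipid droplet fluorescence (488 nm excitation, 500-530 nm channel) was read by laser-scanning cytometry and normalized to 20 uM Triacsin C.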
# [19] = target: Bile acid receptor (Homo sapiens) (UniProt Q96RI1); experiment: qHTS assay for small molecule antagonists of farnesoid X receptor signaling (AID 588526; calls by dose curve; note: % is set by controls: 0 for no effect and ±100 for the full control effect)
# Summary of the method: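 Beta-lactamase reporter antagonist mode: HEK293T FXR-UAS-bla cells, titrated compound, CDCA stimulation, 16 h 37 C, CCF4 dye 2 h RT. Data normalized to CDCA 50 uM and DMSO; Hill-fit IC50.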
# [20] = target: Peroxisome proliferator-activated receptor gamma (Homo sapiens) (UniProt P37231); experiment: qHTS assay for small molecule antagonists of peroxisome proliferator-activated receptor gamma signaling (AID 588537; active = well fitted inhibition curve with a large enough effect in the signal ratio, with a control signal flat, not every such curve was filed as active; the % refers to the signal ratio;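 note: reporter cells co-stimulated with 50 nM rosiglitazone agonist during compound treatment; % of control where 0% means no effect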)
# Summary of the method: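 Antagonist mode, beta-lactamase reporter in HEK293; charcoal/dextran FBS 1%; 3000 cells/well, 37 C 6-6.5 h; cpd titration + rosiglitazone 50 nM final, 16 h 37 C; CCF4, 2 h RT; 460/530 nm; Hill fit → IC50, efficacy.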
# Sequence of Peroxisome proliferator-activated receptor gamma (Homo sapiens) (P37231 whole entry, looked up): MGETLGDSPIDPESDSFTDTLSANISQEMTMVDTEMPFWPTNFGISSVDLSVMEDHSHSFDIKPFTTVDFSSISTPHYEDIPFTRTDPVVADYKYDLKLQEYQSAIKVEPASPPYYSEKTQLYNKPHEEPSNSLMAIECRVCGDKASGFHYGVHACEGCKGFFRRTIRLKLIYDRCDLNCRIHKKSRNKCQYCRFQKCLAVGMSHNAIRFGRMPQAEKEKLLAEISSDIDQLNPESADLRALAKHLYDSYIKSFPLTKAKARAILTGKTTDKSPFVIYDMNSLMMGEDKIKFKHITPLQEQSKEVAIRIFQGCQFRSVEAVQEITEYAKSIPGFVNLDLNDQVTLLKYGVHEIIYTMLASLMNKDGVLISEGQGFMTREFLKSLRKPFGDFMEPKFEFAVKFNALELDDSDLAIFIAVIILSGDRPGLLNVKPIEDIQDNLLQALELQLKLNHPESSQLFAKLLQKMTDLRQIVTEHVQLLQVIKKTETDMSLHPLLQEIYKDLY
# Sequence of Glucocorticoid receptor (Homo sapiens) (P04150 whole entry, looked up): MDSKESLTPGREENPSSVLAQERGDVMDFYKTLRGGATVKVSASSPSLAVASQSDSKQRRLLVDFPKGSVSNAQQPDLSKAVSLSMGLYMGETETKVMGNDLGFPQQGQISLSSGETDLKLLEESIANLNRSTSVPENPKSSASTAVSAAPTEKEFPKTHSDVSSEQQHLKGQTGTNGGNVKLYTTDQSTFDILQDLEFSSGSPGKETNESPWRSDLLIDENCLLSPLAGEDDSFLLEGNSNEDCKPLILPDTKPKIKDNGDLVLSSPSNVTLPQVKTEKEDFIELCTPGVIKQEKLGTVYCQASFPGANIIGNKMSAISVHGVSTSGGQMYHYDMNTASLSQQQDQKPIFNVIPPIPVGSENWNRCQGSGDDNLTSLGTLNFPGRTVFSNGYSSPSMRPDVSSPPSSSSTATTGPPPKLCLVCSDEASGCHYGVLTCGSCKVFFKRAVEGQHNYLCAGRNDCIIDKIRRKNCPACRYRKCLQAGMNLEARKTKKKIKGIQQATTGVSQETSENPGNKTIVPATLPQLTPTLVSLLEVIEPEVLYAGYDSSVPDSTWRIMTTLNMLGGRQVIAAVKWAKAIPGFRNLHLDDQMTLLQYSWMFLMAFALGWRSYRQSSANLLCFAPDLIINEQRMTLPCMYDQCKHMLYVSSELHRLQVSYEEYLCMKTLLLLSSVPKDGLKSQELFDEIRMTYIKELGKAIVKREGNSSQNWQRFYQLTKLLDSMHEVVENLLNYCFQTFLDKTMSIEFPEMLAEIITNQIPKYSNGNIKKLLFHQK
# Sequence of Estrogen receptor (Homo sapiens) (P03372 whole entry, looked up): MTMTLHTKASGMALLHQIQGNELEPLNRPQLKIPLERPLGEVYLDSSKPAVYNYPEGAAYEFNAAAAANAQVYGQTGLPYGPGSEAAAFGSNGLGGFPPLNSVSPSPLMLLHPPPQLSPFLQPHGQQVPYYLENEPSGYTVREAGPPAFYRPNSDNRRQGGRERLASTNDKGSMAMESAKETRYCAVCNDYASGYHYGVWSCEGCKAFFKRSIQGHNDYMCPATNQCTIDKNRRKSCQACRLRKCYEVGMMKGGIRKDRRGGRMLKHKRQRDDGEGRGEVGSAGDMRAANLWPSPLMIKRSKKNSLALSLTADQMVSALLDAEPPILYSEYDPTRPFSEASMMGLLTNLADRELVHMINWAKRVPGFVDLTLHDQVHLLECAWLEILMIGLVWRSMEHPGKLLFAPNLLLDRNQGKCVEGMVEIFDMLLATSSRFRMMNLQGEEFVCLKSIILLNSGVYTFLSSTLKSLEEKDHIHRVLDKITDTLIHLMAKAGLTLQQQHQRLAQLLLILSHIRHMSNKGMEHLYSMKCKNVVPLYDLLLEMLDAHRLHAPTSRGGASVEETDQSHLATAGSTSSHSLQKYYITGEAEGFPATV
# Sequence of Vitamin D3 receptor (Homo sapiens) (P11473 whole entry, looked up): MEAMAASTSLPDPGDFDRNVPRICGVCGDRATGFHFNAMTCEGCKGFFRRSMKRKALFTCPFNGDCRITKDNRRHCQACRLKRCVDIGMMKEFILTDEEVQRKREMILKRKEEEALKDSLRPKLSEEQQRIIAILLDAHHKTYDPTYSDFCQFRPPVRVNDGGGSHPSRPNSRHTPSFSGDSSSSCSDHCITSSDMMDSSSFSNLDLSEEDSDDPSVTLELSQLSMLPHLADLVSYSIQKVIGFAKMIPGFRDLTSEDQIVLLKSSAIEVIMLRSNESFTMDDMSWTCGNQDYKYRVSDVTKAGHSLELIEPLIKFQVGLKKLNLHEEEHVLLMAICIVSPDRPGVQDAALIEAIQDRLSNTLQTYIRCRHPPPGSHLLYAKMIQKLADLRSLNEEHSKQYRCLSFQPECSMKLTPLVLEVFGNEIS
# Sequence of Androgen receptor (Homo sapiens) (P10275 whole entry, looked up): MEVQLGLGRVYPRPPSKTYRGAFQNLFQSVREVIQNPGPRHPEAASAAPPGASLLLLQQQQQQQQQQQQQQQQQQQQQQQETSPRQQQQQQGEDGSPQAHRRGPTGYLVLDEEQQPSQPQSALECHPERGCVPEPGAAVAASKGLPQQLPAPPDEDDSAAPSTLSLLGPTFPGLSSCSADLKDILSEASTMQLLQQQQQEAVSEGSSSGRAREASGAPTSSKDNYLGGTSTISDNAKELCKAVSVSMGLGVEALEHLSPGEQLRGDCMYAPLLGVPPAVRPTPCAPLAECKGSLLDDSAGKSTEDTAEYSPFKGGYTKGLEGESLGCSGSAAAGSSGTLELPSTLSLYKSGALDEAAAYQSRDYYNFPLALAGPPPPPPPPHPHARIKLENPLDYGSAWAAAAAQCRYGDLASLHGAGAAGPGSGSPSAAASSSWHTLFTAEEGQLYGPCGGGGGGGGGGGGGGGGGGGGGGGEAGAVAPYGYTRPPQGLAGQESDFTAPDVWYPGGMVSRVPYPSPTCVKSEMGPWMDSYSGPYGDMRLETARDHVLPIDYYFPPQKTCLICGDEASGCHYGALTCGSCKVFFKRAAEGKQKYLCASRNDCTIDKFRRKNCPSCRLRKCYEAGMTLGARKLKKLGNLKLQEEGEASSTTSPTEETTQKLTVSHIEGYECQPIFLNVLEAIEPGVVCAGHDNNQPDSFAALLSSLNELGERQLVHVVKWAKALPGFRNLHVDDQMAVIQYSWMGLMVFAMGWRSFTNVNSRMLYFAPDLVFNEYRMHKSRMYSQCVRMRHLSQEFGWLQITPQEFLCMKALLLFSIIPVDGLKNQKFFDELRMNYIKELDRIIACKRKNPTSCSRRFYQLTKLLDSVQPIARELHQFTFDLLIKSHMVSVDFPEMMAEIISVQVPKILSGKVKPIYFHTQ
# Sequence of Peroxisome proliferator-activated receptor delta (Homo sapiens) (Q03181 whole entry, looked up): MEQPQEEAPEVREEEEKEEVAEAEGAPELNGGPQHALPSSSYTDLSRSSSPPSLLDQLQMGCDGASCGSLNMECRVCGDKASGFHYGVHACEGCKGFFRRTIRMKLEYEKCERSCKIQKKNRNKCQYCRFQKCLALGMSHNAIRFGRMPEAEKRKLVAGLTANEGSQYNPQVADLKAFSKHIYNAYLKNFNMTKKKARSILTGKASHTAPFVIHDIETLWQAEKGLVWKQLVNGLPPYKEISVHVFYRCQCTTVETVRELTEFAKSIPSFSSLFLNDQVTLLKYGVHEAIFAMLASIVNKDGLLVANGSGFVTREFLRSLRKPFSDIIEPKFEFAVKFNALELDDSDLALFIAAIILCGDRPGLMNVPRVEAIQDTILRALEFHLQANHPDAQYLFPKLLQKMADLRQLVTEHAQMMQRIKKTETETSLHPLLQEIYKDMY
# Sequence of Alpha-galactosidase A (Homo sapiens) (P06280 whole entry, looked up): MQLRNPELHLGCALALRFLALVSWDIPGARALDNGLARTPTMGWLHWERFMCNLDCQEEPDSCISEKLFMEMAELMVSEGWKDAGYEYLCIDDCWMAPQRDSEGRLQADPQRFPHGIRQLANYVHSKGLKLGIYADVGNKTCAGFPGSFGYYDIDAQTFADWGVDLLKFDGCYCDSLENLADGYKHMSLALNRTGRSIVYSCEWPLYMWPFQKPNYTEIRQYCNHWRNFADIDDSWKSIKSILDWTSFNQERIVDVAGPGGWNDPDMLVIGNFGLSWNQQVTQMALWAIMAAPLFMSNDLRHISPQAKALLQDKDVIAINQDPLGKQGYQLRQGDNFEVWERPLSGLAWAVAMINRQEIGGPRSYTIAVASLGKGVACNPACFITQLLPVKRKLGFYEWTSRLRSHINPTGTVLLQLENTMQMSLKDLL
# Sequence of Ubiquitin carboxyl-terminal hydrolase 1 (Homo sapiens) (O94782 whole entry, looked up): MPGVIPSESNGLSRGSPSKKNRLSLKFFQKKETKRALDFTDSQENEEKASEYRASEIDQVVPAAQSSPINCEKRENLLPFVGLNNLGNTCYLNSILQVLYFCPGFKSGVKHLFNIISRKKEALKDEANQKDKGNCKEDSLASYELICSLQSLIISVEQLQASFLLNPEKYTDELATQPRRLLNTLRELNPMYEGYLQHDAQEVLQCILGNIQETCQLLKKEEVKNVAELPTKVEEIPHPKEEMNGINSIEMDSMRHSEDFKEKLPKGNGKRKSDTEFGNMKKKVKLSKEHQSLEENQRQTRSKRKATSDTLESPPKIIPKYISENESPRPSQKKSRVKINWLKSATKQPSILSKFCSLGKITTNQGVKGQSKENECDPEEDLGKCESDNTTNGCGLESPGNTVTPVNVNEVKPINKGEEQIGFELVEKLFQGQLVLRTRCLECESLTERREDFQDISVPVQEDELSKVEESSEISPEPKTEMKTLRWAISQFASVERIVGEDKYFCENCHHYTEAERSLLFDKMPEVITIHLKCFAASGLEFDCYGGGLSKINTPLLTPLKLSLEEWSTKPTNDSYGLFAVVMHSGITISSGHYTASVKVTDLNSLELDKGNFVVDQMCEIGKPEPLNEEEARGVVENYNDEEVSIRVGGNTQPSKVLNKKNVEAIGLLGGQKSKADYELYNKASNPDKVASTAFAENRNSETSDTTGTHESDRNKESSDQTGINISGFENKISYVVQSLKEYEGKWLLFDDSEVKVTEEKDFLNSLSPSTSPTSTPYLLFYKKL
compound,measurement,setting,value
CC(C)C[C@H](NC(=O)[C@@H]1O[C@H]1C(=O)O)C(=O)NCCCCN=C(N)N,outcome,[1],inactive
same,outcome,[2],inactive
CCOC(=O)C(CCc1ccccc1)NC(C)C(=O)N1Cc2ccccc2CC1C(=O)O (configuration not stated),outcome,[3],inactive
same,outcome,[4],inactive
COc1ccc(CCC(=O)c2c(O)cc(O[C@@H]3O[C@H](CO)[C@@H](O)[C@H](O)[C@H]3O[C@@H]3O[C@@H](C)[C@H](O)[C@@H](O)[C@H]3O)cc2O)cc1O,outcome,[5],inactive
same,outcome,[6],inactive
same,outcome,[7],inactive
same,outcome,[8],inactive
same,outcome,[9],inactive
same,activation,[10],12.1% (inactive)
same,outcome,[11],inactive
same,activation,[12],-0.542% (inactive)
same,outcome,[13],inactive
same,outcome,[14],inactive
same,outcome,[15],inactive
O=C(/C=C/C=C/c1ccc2c(c1)OCO2)N1CCCCC1,outcome,[4],inactive
same,outcome,[8],inactive
same,outcome,[9],inactive
same,max response,[16],-63.1%
same,outcome,[17],inactive
same,outcome,[15],inactive
CCc1cccc2c3c([nH]c12)[C@@](CC)(CC(=O)O)OCC3,"activity change, negative = inhibition",[18]; at 25.7 µM (top of the series),-1.67% (inactive)
same,max response,[18]; measured here: cell count channel max response,8.85%
same,max response,[18]; measured here: lipid channel max response,4.97%
C=C1C[C@]23C[C@@]1(O)CC[C@H]2[C@@]12C=C[C@H](O)[C@@](C)(C(=O)O1)[C@H]2[C@@H]3C(=O)O,outcome,[5],inactive
same,outcome,[6],inactive
same,outcome,[7],inactive
same,outcome,[19],inactive
same,activation,[12],-5.06% (inactive)
same,outcome,[13],inactive
same,max response,[16],8.68%
same,outcome,[17],inactive
same,outcome,[14],inactive
same,outcome,[20],inactive
same,outcome,[15],inactive
C[C@]1(C2CCCC2)Cc2cc(OCC(=O)O)c(Cl)c(Cl)c2C1=O,outcome,[1],inactive
same,outcome,[2],inactive
